Source: PubChem (National Center for Advancing Translational Sciences (NCATS))
An excerpt weighted towards active compounds, which were near 8.7% of everything screened.
Vaccinia Venus: qHTS for Stage-Specific Inhibitors of Vaccinia Orthopoxvirus: Venus Reporter Primary qHTS | Vaccinia virus Venus reporter expression, fluorescence | Potency, µM (highest dose often 36.5 µM), for the others: at the top dose activity change, negative = inhibition, actives largely listed as inhibitors | 330,000 compounds, 0.46% hits; calls by dose curve; tested in A549 cells; also: nearly all actives have a fitted effect of over 30% in size
Pf growth 48h: Primary qHTS for delayed death inhibitors of the malarial parasite plastid, 48 hour incubation | P. falciparum luciferase growth in erythrocytes, 48 h | Potency, µM (top dose mostly 28.7 µM), inactives show at the highest dose activity change, negative = inhibition, most hits filed as inhibitors | 310,000 compounds, 5.9% hits | AID 504832, 2011
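Growth was read as firefly luciferase luminescence after a 48 h, 37 C, 5% CO2 exposure of compounds to reporter-bearing P. falciparum cultures (0.1% parasitemia, 2% hematocrit final) in Albumax-supplemented RPMI 1640.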
AMA1 RON2 block: qHTS for Inhibitors of AMA1-RON; Towards Development of Antimalarial Drug Lead: Primary Screen; Plasmodium falciparum AMA1 (3D7) - RON2 peptide interaction; AlphaScreen AMA1-biotinylated RON2 peptide binding; 360,000 compounds, 0.2% hits; Potency, µM (top dose mostly 58.2 µM), inactives show top-dose activity change, negative = inhibition, usual class: inhibitors;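 also: 0% = vehicle wells and -100% = peptide control; nearly all actives have a fitted effect of over 45% in size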
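AMA1 (3D7) with his tag at 25 nM final met compounds first, then biotinylated RON2 peptide at 25 nM; detection used donor plus acceptor beads, 10 µg/mL apiece, read by AlphaScreen after 30 min at room temperature.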
Vaccinia mCherry: qHTS for Stage-Specific Inhibitors of Vaccinia Orthopoxvirus: mCherry Reporter Primary qHTS; Vaccinia virus mCherry reporter infection, fluorescence; Potency, µM (series often up to 36.5 µM), inactives show at the highest dose activity change, negative = inhibition, actives largely listed as inhibitors; 310,000 compounds, 0.63% hits; AID 720579, 2013; calls by dose curve; tested in A549 cells; also: nearly all actives have a fitted effect of over 35% in size
Pf growth 96h: Primary qHTS for delayed death inhibitors of the malarial parasite plastid, 96 hour incubation; P. falciparum luciferase reporter growth, 96 h; AID 504834, 2011; 320,000 compounds, 6.9% hits; Potency, µM (series often up to 28.7 µM), for inactives: at the top dose activity change, negative = inhibition, hits mostly inhibitors
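Erythrocytes infected with luciferase-expressing P. falciparum were dispensed at 2% hematocrit and 0.05% parasitemia (final), then incubated with compounds 96 hours at 37 C in 5% CO2. Luminescence after detection reagent addition reported growth.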
Active calls of the source: *; i = inactive; ? = inconclusive; . = not tested or not shown; [ ] = remark or other dose. Unless noted, calls follow the shape of the dose curve; as a rule, active = well fitted curve in the direction sought with a large enough effect; inconclusive = small, poorly fitted or top-dose-only effect, or another doubt; inactive = no such curve, though single readings can be large; an effect the other way counts as inactive or inconclusive. Unless noted, % is scaled to controls: 0 for no effect and ±100 for the full control effect; potency is read from the fitted curve at half-maximal effect.

SMILES	Vaccinia Venus	Pf growth 48h	AMA1 RON2 block	Vaccinia mCherry	Pf growth 96h
COc1cc(Cl)cc(C2NC(=O)NC(C)=C2C(C)=O)c1OCC(=O)O (configuration not stated)	-8.4%	.	-5.6%	-1.3%	13.0%
CC(Nc1nc(-c2ccncc2)nc2ccccc12)c1ccccc1 (configuration not stated)	.	5.22µM*	-3.3%	.	4.65µM*
COc1cc(CN2CCCC(N3CCc4ccccc4C3)C2)c(Cl)cc1O (configuration not stated)	-8.7%	?	23.7%	?	2.94µM*
Cn1c2ccccc2c2cc(C(=O)OCC(=O)N3CC(=O)Nc4ccccc43)sc21	-15.1%	4.15µM*	-8.6%	-23.4%	2.5%
Cc1csc2nc(CSc3ccc(Cl)cc3)cn12	-13.3%	119.7%	-19.8%	i	3.7µM*
CCOC(=O)c1c(S(=O)(=O)N2CCC(C(=O)NCc3cccc(C)c3)CC2)c(C)n(C)c1C	-3.0%	.	.	1.7%	.
O=C(CN1C(=O)/C(=C\c2ccc(F)cc2)Oc2ccccc21)N1CCN(c2ccccn2)CC1	-10.1%	10.2%	8.2%	-0.5%	7.38µM*
CCCS(=O)(=O)c1c(S(=O)(=O)CCC)c2c(N)cccn2c1C(=O)c1ccc(F)cc1	-28.9%	10.4µM*	20.2%	-1.7%	47.5%
CCOC(=O)Cn1c2c(c(=N)c3c1CCC3)CCC2	-19.1%	1.04µM*	-6.8%	-16.6%	-0.2%
COc1cccc(CC(NC(C)=O)C(=O)NC2CCN(c3c(Cc4ccccc4)c(C)nc4ncnn34)CC2)c1OC (configuration not stated)	3.5%	5.86µM*	-0.4%	-10.2%	?
O=C(CN1C(=O)/C(=C\c2cccc(F)c2)Oc2ccccc21)N1CCN(c2ccccn2)CC1	-8.9%	4.5%	-6.9%	i	?
CCc1noc2nc(C)n(CC(=O)O)c(=O)c12	10.0%	.	.	3.5%	.
CC[n+]1ccc(C)c2cc(P(=O)(c3ccccc3)c3ccccc3)ccc21	3.4%	13.1µM*	?	i	?
CCOc1ccc(CCNC(=O)c2nnc(Cc3ccc(Cl)cc3Cl)o2)cc1OCC	-9.6%	.	.	-9.3%	.
C/C(Cl)=C\Cn1c(NCCc2ccccc2)nc2c1c(=O)n(C)c(=O)n2C	-27.1%	9.28µM*	4.4%	?	40.1%
O=C(COC(=O)Cn1cnc2ccccc2c1=O)NCc1ccccc1	2.2%	8.1%	-0.4%	i	4.7%
CCOC(=O)c1[nH]c(C)c(CCC(=O)NCc2ccc(OCC)cc2)c1C	-6.4%	.	.	-14.3%	.
COc1ccc(N2CCN(Cc3cc(=O)oc4cc(-c5ccccc5)c(O)cc34)CC2)cc1	-21.7%	1.85µM*	-9.7%	.	2.94µM*
COC(=O)C1=C(C)Nc2nnnn2C1c1ccc(Cl)cc1Cl (configuration not stated)	?	4.65µM*	-5.0%	.	?
CC1(C)Oc2ccc(C(=O)N3CCCC3)cc2N(CC(=O)NCc2ccccc2)C1=O	-8.3%	-5.3%	1.2%	-15.2%	-6.6%
O=C(NCCc1ccc(Cl)cc1)c1ccc2c(c1)N(Cc1ccccc1)C(=O)CS2	-9.5%	.	.	-9.2%	.
Cc1ccc(Cn2ccc(NC(=O)c3cc(-c4ccc(F)cc4)on3)n2)cc1	.	-21.1%	3.3%	.	3.29µM*
CC1=C(C(=O)Nc2ccccc2)C(c2ccco2)C(C#N)=C(SCC(=O)Nc2cccc(C)c2C)N1 (configuration not stated)	-11.9%	2.62µM*	-3.0%	-1.1%	?
Cc1onc(-c2ccccc2)c1C(=O)O/N=C(\N)c1ccc([N+](=O)[O-])o1	.	?	-21.4%	.	11.7µM*
O=Nc1ccc(/C=C/c2ccnc3ccccc23)cc1	-10.7%	.	.	-13.9%	.
SMILES	Vaccinia Venus	Pf growth 48h	AMA1 RON2 block	Vaccinia mCherry	Pf growth 96h
O=C(CN(Cc1ccccc1Cl)C(=O)Cn1nnc(-c2cccs2)n1)NCC1CCCO1 (configuration not stated)	-15.3%	6.8%	1.9%	i	1.17µM*
CC1CCN(C2=NC(=O)/C(=C/c3cn(-c4ccccc4)nc3-c3cccc(S(=O)(=O)N(C)C)c3)S2)CC1	4.5%	7.38µM*	-9.0%	-9.1%	?
CCOC(=O)CN1NC2(CCCCCCC2)NC1=S	-8.6%	-24.6%	68.0%	i	22.9%
CC1=C(C(=O)OC2CCCCCC2)C(c2cccc(Cl)c2)CC(=O)N1 (configuration not stated)	-20.5%	.	.	-17.2%	.
CCc1sc(-c2cc3ccccc3oc2=O)nc1-c1ccc(C)cc1	6.2%	.	.	-14.5%	.
C#CCOCCOCCOCCNc1nc(N2CCN(C(=O)Cn3cc(CCCCN)nn3)CC2)nc(N2CCN(C(=O)[C@H](C(C)C)n3cc(CCO)nn3)CC2)n1	-13.3%	12.2%	-3.7%	i	0.2%
Cc1cc(Cl)c2oc(C(=O)NCCN3CCCCC3CO)c(C)c2c1 (configuration not stated)	-26.0%	?	22.5%	-15.3%	13.1µM*
COc1cc(O)c(C(CC(=O)N2CCOCC2)c2ccc(N(C)C)cc2)c(OC)c1 (configuration not stated)	-13.3%	?	-15.2%	-28.9%	79.3%
Cc1cc(NC(=O)c2ccc(F)cc2F)n(-c2nc3ccccc3[nH]2)n1	.	59.4%	43.8%	.	31.5%
CCC1=Nc2cc(C(=O)NCc3ccco3)ccc2Sc2ccc(Cl)cc21	?	1.47µM*	-9.8%	-4.4%	38.7%
O=C(Nc1cc(S(=O)(=O)N2CCOCC2)ccc1N1CCOCC1)c1ccc(S(=O)(=O)N2CCCCC2)cc1	-6.4%	11.7µM*	1.6%	7.5%	?
O=C(NCc1ccccc1Cl)c1cccc(OC2CCN(C(=O)C3CC3)CC2)c1	-20.9%	0.0%	2.8%	?	8.28µM*
Cc1ccc(-c2cc(NC(=O)COc3ccc(Cl)cc3C)on2)cc1	-15.4%	.	.	-18.5%	.
C=CCOC(=O)C1=C[C@@H](c2ccc(C(F)(F)F)cc2)[C@H](CCCO)[C@@H](OCC)O1	-13.7%	1.17µM*	3.1%	-5.5%	2.08µM*
C=CCC[C@H](Cc1ccc(F)cc1)C(=O)OC[C@@H](Cc1c[nH]c2ccccc12)NC(=O)[C@H](CC=C)CC(=O)NCCO	?	.	-13.7%	?	.
CCOC(=O)c1cccc(Nc2c3c(nc4ccccc24)CCC3)c1	-17.6%	.	.	-5.2%	.
CC(C)c1ccc(NS(=O)(=O)c2ccc3[nH]cc(C(=O)NCC4CCCO4)c(=O)c3c2)cc1 (configuration not stated)	-4.8%	.	.	-6.0%	.
COc1ccc(-c2nc3scc(CCNC(=O)c4cccc(Br)c4)n3n2)cc1	-19.9%	.	.	-22.0%	.
CNC(=S)NCCCc1ccccc1	.	-2.5%	-12.4%	.	5.22µM*
